Measured values published in publication PMC4336329 (PLoS ONE, 2015).
About 14,000 (4.5%) of roughly 310,000 compounds showed an effect of 50% or more. Effects have a minus sign here. The sample holds strong results, similar compounds and a random draw of the others, so the mix is not that of the screen.

molecular target: human ether-à-go-go-related gene (hERG) potassium channel (human, UniProt Q12809); experiment: primary screen, population patch clamp on CHO cells stably expressing hERG; higher = less effect of the substance
Sequence (Q12809 whole entry, looked up): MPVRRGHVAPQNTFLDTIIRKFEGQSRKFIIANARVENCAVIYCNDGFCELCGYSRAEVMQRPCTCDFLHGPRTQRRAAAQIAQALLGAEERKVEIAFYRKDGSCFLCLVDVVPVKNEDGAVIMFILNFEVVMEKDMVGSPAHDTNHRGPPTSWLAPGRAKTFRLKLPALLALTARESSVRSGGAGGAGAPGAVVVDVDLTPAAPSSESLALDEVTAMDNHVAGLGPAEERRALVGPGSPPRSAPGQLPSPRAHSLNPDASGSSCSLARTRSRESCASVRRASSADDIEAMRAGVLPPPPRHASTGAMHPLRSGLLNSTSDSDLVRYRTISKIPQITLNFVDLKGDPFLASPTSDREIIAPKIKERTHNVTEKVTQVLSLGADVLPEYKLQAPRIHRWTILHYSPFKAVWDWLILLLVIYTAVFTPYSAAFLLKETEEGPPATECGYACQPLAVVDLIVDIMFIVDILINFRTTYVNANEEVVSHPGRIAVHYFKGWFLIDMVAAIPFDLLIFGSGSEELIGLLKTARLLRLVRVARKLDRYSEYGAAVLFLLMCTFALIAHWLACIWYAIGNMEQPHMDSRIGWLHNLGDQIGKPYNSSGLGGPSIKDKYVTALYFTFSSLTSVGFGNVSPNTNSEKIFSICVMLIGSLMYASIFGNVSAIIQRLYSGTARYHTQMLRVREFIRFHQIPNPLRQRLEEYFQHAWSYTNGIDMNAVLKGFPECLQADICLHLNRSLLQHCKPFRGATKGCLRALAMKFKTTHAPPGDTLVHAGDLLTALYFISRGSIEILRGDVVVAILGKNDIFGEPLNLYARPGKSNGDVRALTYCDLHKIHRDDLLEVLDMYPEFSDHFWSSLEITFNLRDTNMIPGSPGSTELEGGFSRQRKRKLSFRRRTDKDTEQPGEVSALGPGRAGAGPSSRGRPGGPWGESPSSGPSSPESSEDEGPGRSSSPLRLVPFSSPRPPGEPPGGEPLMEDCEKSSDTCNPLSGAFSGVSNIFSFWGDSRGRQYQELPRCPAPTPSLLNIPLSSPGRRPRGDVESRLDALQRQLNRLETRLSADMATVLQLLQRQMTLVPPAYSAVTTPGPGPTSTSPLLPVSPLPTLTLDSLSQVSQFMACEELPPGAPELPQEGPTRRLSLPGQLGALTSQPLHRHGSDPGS
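Further: peak tail current of the secondary pulse compared with the same well before compound.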

Row | Compound | hERG current change (%, negative = inhibition) at 10uM
1 | Cc1cccn2c(=O)c3cc(C(=O)NC(C)C)c(=N)n(Cc4ccncc4)c3nc12 | -72.4%
2 | C/C(=N\NC(=O)c1ccc(C)cc1)c1c(C)[nH]n(-c2ccccc2)c1=O | 14.2%
3 | COc1ccc(CCNS(=O)(=O)c2cc(/C=C/C(=O)O)ccc2C)cc1OC | 8.58%
4 | Cc1ccc(N2N=C(C(=O)O)CCC2=O)cc1Cl | -45.2%
5 | COc1cc(Cl)c(S(=O)(=O)NCCCn2ccnc2)cc1Cl | 3.34%
6 | O=C(Nc1ccc2c(c1)OCCO2)C1CCN(C(=O)c2ccc(Br)cc2)CC1 | -52.7%
7 | COC(=O)c1ccccc1NC(=S)N(Cc1ccc2c(c1)OCO2)Cc1cc2cc(C)ccc2[nH]c1=O | 0.949%
8 | CC(C)(C)OC(=O)N1CCN(C(=O)c2[nH]cnc2C(=O)Nc2ccon2)CC1 | 9.6%
9 | Cn1c(=O)c2c(nc(SCCN3CCCCC3)n2Cc2ccc(Cl)cc2)n(C)c1=O | -72.3%
10 | Cc1cc(N2CCN(c3ccccc3)CC2)nc(-c2ccccc2O)n1 | 6.15%
11 | O=P(c1ccccc1)(c1ccccc1)C(c1ccco1)N1CCOCC1 (centres unmarked) | 9.93%
12 | Cc1cccc(NC(=O)COc2coc(CN3CCN(c4ccccc4)CC3)cc2=O)c1 | -7.9%
13 | CCOC(=O)N1CCN(C(=O)c2ccc(CS(=O)(=O)c3ccc(OC)cc3)o2)CC1 | -16%
14 | COc1ccc(-c2oc3ncnc(NCCCO)c3c2-c2ccc(OC)cc2)cc1 | 4.27%
15 | CC1CCN(C(=O)c2ccc(CSc3nc4ccncc4n3Cc3ccc(F)cc3)cc2)CC1 | -46%
16 | Cc1nnc(SCC(=O)NC2CCCc3c2cnn3-c2ccccc2F)o1 (centres unmarked) | 20.5%
17 | Cn1c(=O)n(CCc2ccccc2)c(=O)c2c1nc1n2CCN1Cc1ccco1 | -55.5%
18 | Cn1c(=O)cc(SCC(=O)NCCCN2CCN(c3ccc(F)cc3)CC2)c2ccccc21 | -69.2%
19 | N#C/C(=C/Nc1ccccc1)c1ccsc1 | 7.85%
20 | CC(C)(C)CN1CCN(Cc2cccnc2)CC1CCO (centres unmarked) | 13.6%
21 | CCS(=O)(=O)NCc1nnc2n1-c1ccc(Br)cc1C(c1ccccc1Cl)=NC2 | -49%
22 | Cc1ccc(S(=O)(=O)NC(=O)N(C)C2CCCCC2)cc1 | 9.07%
23 | C=CCn1c(SCC(=O)NC2CC2)nnc1-c1cccc(OC)c1 | 2.24%
